# Experiments:
# Assay in all cases: PBM binding z-score (relative to random genomic background probes); higher = stronger binding; sequences stand for … in GC…GCGATTGACAGCGTAGAATGAAGG
# [1] = system: RARb homodimer (NR concentration 270 nM)
# In short: (§1)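 Scanned fluorescence from custom Agilent 4×180K protein-binding microarrays was regression-normalized. Binding z-scores use random background probes as reference. Ligand-free nuclear receptor dimers were incubated on the arrays for 1 h and detected with antibodies against each partner (one per run).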
# [2] = system: RARg:RXRa (NR concentration 270 nM, RXRa partner concentration 90 nM)
# In short: as §1
# [3] = system: RARg homodimer (NR concentration 270 nM)
# In short: as §1
# [4] = system: RXRa DBDmut IVT, anti-RXR (DBD mutation: RXRa K156A/R161A, NR concentration 90 nM)
# In short: as §1
# [5] = system: RXRa homodimer (NR concentration 180 nM)
# In short: as §1
# [6] = system: THRa:RXRa (NR concentration 90 nM, RXRa partner concentration 90 nM)
# In short: as §1
# [7] = system: THRa homodimer (NR concentration 90 nM)
# In short: as §1
# [8] = system: VDR homodimer (NR concentration 270 nM)
# In short: as §1
Sequence,PBM binding z-score [1],PBM binding z-score [2],PBM binding z-score [3],PBM binding z-score [4],PBM binding z-score [5],PBM binding z-score [6],PBM binding z-score [7],PBM binding z-score [8]
TTACCAAGGTGAGCTGACGTCGTTGATCCAACTC,-0.0202,0.00493,0.0726,-0.698,0.32,0.839,-0.28,-1.04
CAGACTGGGGCAAGGTTACCATAACGCACAGCCA,1.35,1.16,1.52,-0.141,1.34,1.41,0.328,0.0721
CCGACTGGGGCATAAGGCTACCATAAGCCAGCCC,0.172,-0.0263,0.171,-0.797,-0.16,-0.225,-0.406,-0.345
TGAATGAGGGTAAAGATCAGGGAACGTGGCGTCG,-0.018,0.443,0.391,-0.234,1.07,0.432,-0.386,-0.201
CCTATTTGTTGACCATAAGGGCAACCGAAGCTCG,2.18,0.901,1.09,0.849,0.768,1.78,1.89,0.782
ATCCAAAGGTCGACGAGGTGAGTATACACCGTTT,3.09,4.27,4.1,1.22,4.44,3.66,1.12,0.772
CAAACTAGGTCAAGGTCAAGGTCGGTTTGTGCCA,5.4,6.25,7.34,2.79,6.62,4.54,4.73,4.06
TCAAGTAGGTTACCAATGGGGCATTCAGCTTTCT,1.04,1.42,0.77,1.45,0.978,0.342,-0.498,-0.25
TCTATTAGTTGAAGGGCAACCGACGAGTCCGTTT,1.41,0.635,0.786,1.57,0.701,0.419,0.09,1.87
AGTCAAAGTCCATCTAGGTAACGTAAGATATGCT,0.564,0.538,1.09,1.23,-0.0358,1.14,0.0644,0.572
AGAATGAGGTTAAGATCAAGGAAACAGAATACAT,0.789,2.02,1.57,1.13,2.68,2.39,0.555,0.551
TAGCCTAGGTCATGCGGGCCAGTACAGTGTCGGC,2.93,3.86,4.22,0.739,3.08,3.06,0.586,0.448
GCATACAGGTGAAACGCAGGTAACTCAGGGTGGC,0.299,1.03,0.276,-0.217,0.854,1.42,-0.151,-0.463
CGTAAAAGTTCAACTAAGGTAACGTAAAGCACGC,3.88,5.28,6.11,4.41,4.42,5.35,1.75,3.84
TCATATAGGTAAACAGGTGCAAGTCCGTAAGTTA,0.278,0.453,0.0324,1.32,1.27,0.672,0.416,1.14
ACTATTAGTTGATACGAGGGCAACCGATAGGTTG,1.59,1.03,0.921,1.04,0.536,2.55,0.673,0.979
TCAGTCAGGTGAAGGTAACTCAGGTACGCAGTCG,0.729,0.735,0.793,0.667,0.742,2.32,1.34,-0.131
ACTATTAGTCGAGACGAGGGCAACCGATAGGTTG,0.973,0.43,0.663,0.357,0.46,0.977,0.0699,0.358
CCTAGCAGGCCAATCTGGGTCACTCAAGGCTTGA,2.33,1.22,1.57,0.0731,0.984,3.9,0.369,0.000728

Sequence,PBM binding z-score [1],PBM binding z-score [2],PBM binding z-score [3],PBM binding z-score [4],PBM binding z-score [5],PBM binding z-score [6],PBM binding z-score [7],PBM binding z-score [8]
CCTGCTGGGCCATTCAGAGGTCATTGATCATATG,4.1,4.63,3.19,1.05,3.79,3.24,1.12,3.17
CTCGAAAGGTCGTGCTCAGGTGAGTTTACCAAAC,2.8,5.22,4.34,2.46,5.17,3.84,1.18,3.54
ATATGTAGGTTACATCCGGGACATTCAGGCTATG,0.852,1.56,1.27,0.669,1.27,2.66,1.46,0.967
AGTCAAAGTTCAGGTCGAGGTAACGTAAAGCACG,3.87,4.95,4.97,3.14,3.08,4.18,2.7,2.75
CCTTACGTGTCACGAGGTTATAGCACGACGAGCG,1.49,2.24,1.64,0.866,2.06,1.96,0.982,1.01
TCATATAGGTCAATGCTAGGTGAAAGTCCGATCT,3.86,5.46,5.11,2.09,4.2,3.7,0.903,0.879
CCTACTGGGCCAAGGTCATTGATCAGTCAAAGCA,3.43,3.59,2.83,1.19,3.08,3.49,2.36,2.15
CCTAGCAGGCCAGGATCACTCAAGCATTTCGCTT,-0.596,-0.33,-0.385,-0.0229,-0.232,-0.455,-0.257,-0.251
CGAACTAGGTCATTGAAAGGACAGTGAATAGTAA,3.34,6.37,4.98,2.17,2.84,3.16,0.878,0.863
GCTTACGGGTCAAAGCTTATAGCATGAATAGAAT,2.29,4.92,4.8,2.48,5.91,2.12,-0.718,0.809
GCTGCTAGGTCAACTGCTGGTCAGCTAAAGCTCG,3.54,5.38,5.45,1.4,2.79,2.92,0.954,-0.195
TAGCCTAGGTCATTGGGCCAATATAGTACGCATC,2.88,4.02,3.84,1.41,2.93,2.91,1.2,1.1
CCTAGTTGGTCGGGAGGTCACACACCGGATATGA,4.12,4.67,3.83,0.718,5.07,3.56,2.93,3.06
CCTGCTAGGTCAGGGTCAGCTAATCTACAGTATG,4.16,4.45,5.23,1.37,4.03,3.48,1.81,1.01
CGTCCAAGGTCAAAGTCAGTGAAAGAGACTCGAA,3.32,5.86,6.34,3.91,5.95,3.5,1.72,2.46
CGAACTAGGTCATCCAAGACAGTGAATACATTGA,2.81,4.15,4.88,2.42,3.45,2.84,0.947,1.06
GGCACGAGGGCATTCGAGTTGATAGCATGGCGAT,0.614,1.04,1.53,3.11,0.455,3.42,-0.251,3.45
TGAATGAAGTTATAAGATCAGGGAACGTTGCAAA,-0.946,-0.0858,-0.101,-0.953,-0.319,-0.471,-0.931,-0.524
TCTGCAAGGTCAACGATGGTCAGCTAATCTGCTA,4.58,6.12,6.75,2.83,5.75,4.24,2.36,1.62

Sequence,PBM binding z-score [1],PBM binding z-score [2],PBM binding z-score [3],PBM binding z-score [4],PBM binding z-score [5],PBM binding z-score [6],PBM binding z-score [7],PBM binding z-score [8]
ACTAGCAGGCCAAGGGTCACTAAAGATTAGTCCG,3.83,4.08,3.84,0.469,4.13,2.31,0.0838,1.07
CCTCGGAGGACAACAGCAGGTCAGAGCTGCCAGA,2.46,2.16,2.22,0.024,0.692,2.01,0.482,0.0855
TCTAGCAGCCCAGAGGGTCACTCAAGAGGTACGG,2.38,2.16,1.8,-0.186,2.23,1.63,-0.455,0.294
ATCTCTAGGTAAGACTCGGTTCAGTGAAGAACGC,0.578,0.12,0.211,0.708,0.162,0.549,0.875,2.06
CGTCCAAGGTCAGAGAGGTCAGTTAATGCCGAGT,5.24,6.43,7.24,3.83,5.63,4.39,2.8,6.29
CCAACTAGGTCAAGGACAGTGAATCTCCGCACGC,3.18,3.66,4.42,1.8,2.41,3.16,2.22,0.694
GCATATAGGTAATACTAGGTGAAAGTCCGATTGT,0.423,0.466,0.359,0.563,0.745,3.45,0.246,0.235
AGTCAAAGTTCACTAGGTAACATAAGATTCAGCT,3.84,4.96,5.9,4.29,3.76,2.08,0.138,4.22
GCGACTGGGGCATCAGCACGTTACCATAACTTAA,0.000503,0.0207,0.311,0.239,0.0852,-0.219,-0.089,-0.335
CCGAGTAGGTTATGGGGCGTTCAGGCAACGGTGA,0.761,0.491,0.0403,-0.298,0.251,0.608,0.402,0.062
TCATATAGGTAAAAGGTGACAGTCGGTGTGGTAA,1.71,1.48,0.836,1.66,2.28,1.4,0.394,0.0898
CGAACTAGGTCATTGACAGGACGGTGAATAGTAA,2.33,4.09,4.33,2.13,2.59,2.58,0.313,0.872
AGAACGAGGGCACTGAGTTGATAGCACGGGTGGC,0.877,1.03,1.64,1.71,1.02,1.19,0.176,2.94
GCTATTAGTTGGAAGGGCAACCGAATGATTCTCG,0.941,0.317,0.522,0.581,0.0792,-0.126,-0.242,-0.28
ATATGTAGGTTACATCCGGGTCATTCATGCTATG,2.82,3.6,2.21,1.42,2.93,3.61,2.46,3.43
GCTAGTTGGTCAGTAAAAGGTCACGCACCGGTCG,5.17,6.19,5.77,0.692,6.35,3.75,2.43,2.07
ACTATTAGTTGAGACGAGGCCAACCGATAGGTTG,0.728,0.273,0.272,0.0149,0.182,2.57,0.433,0.394
TAGCCTAGGTCATTGGGCCAGAATAGTACGCATC,2.6,4.03,4.07,1.58,2.8,2.66,0.586,1.12

# Source: the supplement of paper PMC6555819
